# Bioassay records deposited in PubChem by National Center for Advancing Translational Sciences (NCATS).
# ELG1 genotox = induces genotoxicity in HEK293T cells with luciferase-tagged ELG1. AID 504466. hit rate 1.3% among 330,000. Potency, µM (series often up to 46 µM), usual class: activators. HEK293T ELG1-luciferase reporter, luminescence, 16 h; note: nearly all actives have a fitted effect of over 60% in size
#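 Genotoxicity was scored as increased ELG1-luciferase reporter signal, measured by ONE-Glo luminescence (30 min, room temperature). Compound or vehicle exposure of the HEK293T reporter cells lasted 16 hr at 37°C.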
# Luc counter = blocks Kinase-Glo luciferase, a counter-screen artifact; AID 1379; Potency, µM (series often up to 38.3 µM), actives largely listed as inhibitors; Kinase-Glo luciferase, ATP luminescence, 8 min; hit rate 0.28% among 200,000; note: nearly all actives have a fitted effect of over 60% in size
#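 Inhibition of Kinase-Glo luciferase light generation was assessed at 10 uM ATP in pH 7.2 imidazole buffer, with luminescence measured after eight minutes at ambient temperature.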
# SMN2 splice up = enhancers of SMN2 splice variant expression; Potency, µM (top dose mostly 46.1 µM), most hits filed as activators; hit rate 2.8% among 210,000; HEK293 SMN2-luciferase splicing reporter, luminescence, 30-36 h; AID 1458; note: nearly all actives have a fitted effect of over 55% in size
#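 HEK293 cells carry an SMN2 minigene-luciferase reporter in which exon 7 inclusion puts luciferase in frame. Cells were seeded at 2000 cells/well, attached for 10-12 hours, then exposed to compounds for 30-36 hours at 37C before ONE-Glo luminescence.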
# NPC1 promoter act = activates the NPC1 promoter | Huh7 NPC1 promoter luciferase reporter, 24 h | Potency, µM (top dose mostly 9.22 µM), usual class: activators | hit rate 2.4% among 320,000; note: nearly all actives have a fitted effect of over 60% in size
#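 Readout is luciferase luminescence, reflecting NPC1 promoter activation in stably transfected Huh7 cells after 24 h compound exposure at 37 °C in reduced-serum medium with 10% FBS.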
# FLuc modulator = firefly luciferase modulation, counter-screen for miR-21 project; purified FLuc, Km substrates, luminescence inhibition; Potency, µM (highest dose often 57.5 µM), usual class: inhibitors; hit rate 6.9% among 360,000; note: nearly all actives have a fitted effect of over 55% in size
# Target sequence (P08659 whole entry, looked up): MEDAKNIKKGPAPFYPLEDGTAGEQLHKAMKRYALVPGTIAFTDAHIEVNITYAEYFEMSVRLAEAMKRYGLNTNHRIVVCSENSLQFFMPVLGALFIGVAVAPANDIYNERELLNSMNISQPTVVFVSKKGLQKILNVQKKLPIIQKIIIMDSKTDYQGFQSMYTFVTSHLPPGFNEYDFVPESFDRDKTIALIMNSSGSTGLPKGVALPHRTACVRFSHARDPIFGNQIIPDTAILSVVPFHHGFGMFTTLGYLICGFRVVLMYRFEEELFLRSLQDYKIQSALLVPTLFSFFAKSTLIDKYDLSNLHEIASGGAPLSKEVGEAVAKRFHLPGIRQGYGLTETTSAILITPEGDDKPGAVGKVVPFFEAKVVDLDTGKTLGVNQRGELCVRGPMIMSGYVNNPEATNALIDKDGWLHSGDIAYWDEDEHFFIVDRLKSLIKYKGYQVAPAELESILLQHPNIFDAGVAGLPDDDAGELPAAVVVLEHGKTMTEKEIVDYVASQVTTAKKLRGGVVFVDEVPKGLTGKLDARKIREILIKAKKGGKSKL
#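 Purified P. pyralis luciferase (10nM final) with 10uM D-luciferin and 10uM ATP (Km levels) in 50mM Tris acetate pH 7.5, 10mM Mg acetate, 0.01% Tween-20, 0.05% BSA; qHTS 6-point titration, ~60 µM downward; luminescence read.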
# Rab9 prom act = activators of Rab9 promoter. Potency, µM (doses to about 9.22 µM), hits mostly activators. hit rate 2.8% among 320,000. Huh7 Rab9 promoter-luciferase reporter, luminescence, 24 h; note: nearly all actives have a fitted effect of over 60% in size
#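 Luciferase signal after 10 min detection reagent at ambient indicates Rab9 promoter upregulation; stably transfected Huh7 cells were treated 24 h with compound in DMSO at 37 °C, 5% CO2.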
# Numbers stand for hits; - = inactive; ? = inconclusive; . = no result shown. The list is not random: actives were taken first. Their share in the collection is about 7.5%. Calls come from the whole dose curve; as a rule, active = well fitted curve in the direction sought with a large enough effect; inconclusive = small, poorly fitted or top-dose-only effect, or another doubt; inactive = no such curve, though single readings can be large; an effect the other way counts as inactive or inconclusive.
SMILES,ELG1 genotox,Luc counter,SMN2 splice up,NPC1 promoter act,FLuc modulator,Rab9 prom act
COc1cccc(/C=C/C(=O)Oc2ccc(C(=O)c3ccc(F)cc3)cc2)c1,-,-,-,-,-,-
Cc1cc(C)nc(NC(=O)/C=C/c2ccccc2Cl)n1,-,-,?,-,?,?
COc1ncnc2c1cnn2-c1ccccc1,.,-,-,.,?,.
Cc1ccc(-c2cc(C(=O)NNC(=O)c3csc(N4CCOCC4)n3)c3ccccc3n2)cc1,-,.,.,-,13µM,-
COc1cccc(/C=C2\CCc3ccccc3C2=O)c1,2.59µM,.,.,?,0.151µM,?
O=C(NNc1nc2ccccc2s1)c1ccccc1F,-,-,-,-,-,-
Cc1cc(C)n(-c2nc(Nc3ccccc3)nc(-n3nc(C)cc3C)n2)n1,-,-,-,-,-,-
O=C(Nc1nc2ccccc2s1)C1c2ccccc2Oc2ccccc21,-,-,-,-,-,-
COc1ccc(Nc2nc(-c3ccccc3)nc3ccccc23)c(OC)c1,-,-,-,-,-,-
c1cnc2ccc(-c3ccc4ncccc4c3)cc2c1,?,.,.,1µM,0.6µM,0.45µM
O=C(c1ccco1)N1C(=O)c2cccc3cccc1c23,-,-,10µM,-,-,-
Cc1ccc(-c2ccc(SCC(=O)N3CCc4ccccc43)nn2)cc1,-,-,-,-,?,-
COc1ccc(/C=N/NC(=O)c2cnccn2)cc1O,?,-,-,-,12µM,-
O=c1cc(-c2ccc(F)cc2F)[nH]c2ccc(F)cc12,.,-,.,.,.,.
Cc1ccccc1C(=O)Nc1nnc(-c2ccco2)s1,1.5µM,-,2µM,0.56µM,1.5µM,0.32µM
Clc1c2c(nc3ccccc13)CCC2,-,.,.,-,?,-
CCCc1nn(C)c(C(=O)Nc2ccc(CC)cc2)c1Cl,-,-,-,-,?,-
O=C(O)c1cccc(Cn2c(Cl)c(/C=N/NC(=O)c3ccccc3O)sc2=O)c1,-,.,.,-,19µM,-
COc1ccc(S(=O)(=O)Nc2cccc(-c3ccc(N4CCCCCC4)nn3)c2)cc1F,.,.,.,.,5.4µM,.
COc1cc(/C=N/NC(=O)c2ccccn2)cc2c1OCO2,?,-,11µM,?,24µM,?
COc1ccc(NC(=O)c2c(NC(=O)C(F)(F)F)sc3c2CCCCC3)cc1,.,.,-,.,13.5µM,.
Cc1c(C(=O)N(C)C)sc2c1c(=O)n(-c1ccc(Cl)c(Cl)c1)c(=O)n2Cc1ccc(F)cc1,.,.,.,.,-,.
Clc1c(-c2ccccc2)nnn1-c1ccccc1,8.2µM,-,10µM,2.2µM,3.4µM,2.2µM
C/C(=N/NC(=O)c1cc(C)[nH]n1)c1ccco1,?,.,.,?,21.3µM,3.98µM
CCC(=O)Nc1cc(-c2nc3cc(C)cc(C)c3o2)ccc1C,.,.,-,.,1.7µM,.
SMILES,ELG1 genotox,Luc counter,SMN2 splice up,NPC1 promoter act,FLuc modulator,Rab9 prom act
COc1ccc(N=Nc2ccc(N)nc2N)cc1,9.2µM,.,.,1µM,2.4µM,2.5µM
O=C1CC(c2nc3ccccc3n2CCCCOc2ccccc2)CN1c1ccccc1Cl (configuration not stated),.,.,-,.,-,.
CN1CCCC(OC(=O)c2ccccc2Br)C1 (configuration not stated),?,.,.,-,-,-
COc1cc(/C=C2\C(=O)ON=C2c2ccccc2)cc(Cl)c1O,-,-,-,-,19µM,-
O=C(NCc1ccco1)c1cnc2sccn2c1=O,-,-,-,-,-,-
Cc1[nH][nH]c(=O)c1N=Nc1ccccc1Cl,-,.,.,-,15µM,-
Cc1cc2nc(C3CCCN(C(=S)Nc4ccccc4C)C3)[nH]c2cc1C (configuration not stated),-,-,-,-,3.4µM,-
Cc1ccc(-c2cc(C(=O)NCCCn3ccnc3)c3cc(Br)ccc3n2)o1,-,-,-,-,15.1µM,-
CCn1cc(/C=C(\NC(=O)c2ccccc2Cl)C(=O)NCCN2CCOCC2)c2ccccc21,-,.,.,-,16.9µM,-
Cc1c(/C=C/C(=O)c2ccccc2O)cnn1C,?,?,16µM,3.5µM,1.3µM,2.5µM
Cc1ccc(-c2nc3cc(C(C)C)ccc3o2)cc1NC(=O)c1cccs1,.,.,-,.,1.9µM,.
CCc1cc2c(=O)n(-c3ccccc3)cnc2s1,-,-,-,-,-,-
Cn1cc(C(c2ccccc2)c2ccc(Cl)s2)c2ccccc21 (configuration not stated),.,.,-,.,-,.
CCC1CCc2c(sc(NC(=O)C3c4ccccc4Oc4ccccc43)c2C#N)C1 (configuration not stated),.,.,-,.,-,.
CC(=O)Nc1ccc2nc(CN3CCC(CO)(CCc4ccccc4)CC3)ccc2c1,-,.,.,-,-,-
